Drawing on ChEMBL document CHEMBL4513146, “CO-ADD screening of Karazin Kharkiv National University (Ukraine) compounds”, this text covers Inhibition for 30 compounds.

Entries with a potency or affinity are not part of this list.

The subject of test [1] is Klebsiella pneumoniae. The following applies: Concentration 32 ug.mL-1;; ASSAY_TEST Inhibition of Bacterial Growth; detection method Absorption (OD600); MEDIA CAMHB; plate type 384well; NBS; CORNING #3640; time 18 hr.
Test [2] relates to Candida albicans. The following applies: Concentration 32 ug.mL-1; ASSAY_TEST Inhibition of Fungal Growth; detection method Absorption (OD530).
In test [3] the test system is Cryptococcus neoformans. The following applies: Concentration 32 ug.mL-1; ASSAY_TEST Inhibition of Fungal Growth; detection method Resazurin; Absorption (OD600-OD570); plate type 384well; NBS; CORNING #3640.

Regarding `Cc1ccccc1N1CCN(c2nccn3c(=O)n(CC(=O)Nc4cccc(C(C)C)c4)nc23)CC1`, the figures for the Inhibition in test [1], in test [2] and in test [3] were 0.34%, 19.66% and -7.69%, respectively.
On to `O=C(CSc1nnc2c(=O)n(-c3ccccc3)ccn12)Nc1ccc2c(c1)OCO2`, for which the Inhibition (usually the drop in the measured response relative to a control, in per cent) in test [1] was 8.73%; in test [2], 0.46%; in test [3], -18.26%.
The matching figures for `COc1ccccc1N1CCN(C(=O)Cn2nc3ccc(-c4ccc(C)c(C)c4)nn3c2=O)CC1`: 9.25%, -0.19% and -3.44%.
The matching figures for `O=C(Cn1nc2ccc(Sc3cccc(F)c3)nn2c1=O)Nc1cccc(Cl)c1`: -3.42%, 11.97% and -3.34%.
The matching figures for `Cc1cc(NC(=O)CSc2nc3ccccc3n3cnnc23)ccc1Br`: 14.4%, 4.71% and -40.95%.
Turning to `CCc1cccc(NC(=O)Cn2nc3ccc(SC(C)C)nn3c2=O)c1`, the Inhibition was 7.23% in test [1], 12.21% in test [2] and -12.08% in test [3].
The matching figures for `COc1cccc(-n2ccn3c(SCC(=O)NC(C)C)nnc3c2=O)c1`: 10.83%, 1.96% and -12.8%.
Taken in the same sequence, the figures for `CC(C)Cn1c(=O)c2ccc(C(=O)NC3CCCCC3)cc2n2c(=O)n(CC#N)nc12` were 10.69%, -0.09% and -19.28%.
The matching figures for `O=c1c2sccc2n2c(=O)n(Cc3ccccc3Cl)nc2n1Cc1cccs1`: -3.57%, 32.61% and -5.81%.
For `COc1ccc(NC(=O)Cn2nc3c4cc(-c5ccc(C)c(C)c5)nn4ccn3c2=O)cc1OC`, the Inhibition in test [1] is reported as 13.24%; in test [2], 0.2%; in test [3], -30.03%.
Taken in the same sequence, the figures for `Cc1ccc(NC(=O)Cn2c(=O)c3nnc(C)n3c3ccccc32)cc1C` were 6.79%, 0.69% and -4.45%.
The matching figures for `O=C(Cn1nc2c(Oc3ccccc3)nccn2c1=O)Nc1ccc2c(c1)OCCO2`: 6.43%, 0.75% and -7.17%.
The matching figures for `CCOc1ccc(NC(=O)Cn2nc3c(N4CCCC(C)C4)nccn3c2=O)cc1` (stereo not given): 13.07%, 0.78% and -15.46%.
As to `COc1cccc(Sc2nc3ccccc3n3c(=O)n(CC(=O)Nc4ccc(C)cc4)nc23)c1`, the Inhibition in test [1] is given as 9.1%; in test [2], 4.31%; in test [3], -30.42%.
The matching figures for `O=S(=O)(c1ccc2nncn2c1)N(Cc1ccc(Cl)cc1)c1ccc2c(c1)OCO2`: 8.29%, 2.29% and -11.3%.
Taken in the same sequence, the figures for `CC(C)NC(=O)CCn1c(=O)c2ccccc2n2c(=O)n(CC#N)nc12` were 10.9%, 0.91% and -13.64%.
Taken in the same sequence, the figures for `Cc1ccc(CNC(=O)Cn2nc3ccc(SC4CCCCC4)nn3c2=O)cc1` were 11.36%, 13.29% and -15.57%.
As for `O=C(CSc1nnc2c(=O)n(-c3ccccc3)ccn12)NCc1ccc(Cl)cc1`, the Inhibition in test [1] is listed as 5.95%; in test [2] it was -0.29%; in test [3], -12.48%.
The matching figures for `COc1ccc(N(Cc2ccc(F)cc2)S(=O)(=O)c2ccc3nncn3c2)cc1`: 12.52%, 2.69% and 2.37%.
Taken in the same sequence, the figures for `Cc1oc(-c2ccccc2)nc1CSc1nc2ccccc2n2c(C(C)C)nnc12` were 2.59%, 6.41% and -7.85%.
With `CCC(Sc1nnc2c(=O)n(-c3ccc(F)cc3)ccn12)C(=O)Nc1cc(OC)cc(OC)c1` (stereo not given), the Inhibition in test [1] was 12.14%; in test [2], -0.61%; in test [3] it was -13.06%.
Taken in the same sequence, the figures for `COc1cc(OC)c(NC(=O)Cn2nc3c(Oc4ccccc4)nccn3c2=O)cc1Cl` were -10.94%, 2.58% and -9.36%.
The matching figures for `CCCc1nnc2c(=O)n(CC(=O)Nc3ccc(NC(C)=O)cc3)c3ccccc3n12`: 9.56%, -0.49% and -26.74%.
Taken in the same sequence, the figures for `O=C(NCc1ccccc1)c1ccc2nn(CC(=O)N3CCN(c4ccccc4F)CC3)c(=O)n2c1` were 7.35%, 4.65% and -15.87%.
With `Cc1ccc(Sc2nccn3c(=O)n(CC(=O)Nc4ccc(F)c(Cl)c4)nc23)c(C)c1`, the Inhibition is -6.57% in test [1], 10.6% in test [2] and -11.17% in test [3].
The matching figures for `O=c1c2nnc(SCc3ccc(F)cc3)n2ccn1-c1ccc(Br)cc1`: 4.74%, 2.87% and -8.82%.
The matching figures for `COc1cccc(Sc2nc3ccccc3n3c(=O)n(CC(=O)Nc4cccc(C#N)c4)nc23)c1`: 5.87%, 14.41% and -21.13%.
The matching figures for `CCc1ccc(N(Cc2cccc(Cl)c2)S(=O)(=O)c2cccn3c(C)nnc23)cc1`: 7.34%, 9.1% and -5.8%.
For the compound `O=c1n(Cc2ccc3c(c2)OCO3)nc2ccc(-c3ccccc3)nn12`, the Inhibition is recorded as 13.28% in test [1], 2.43% in test [2] and -7.16% in test [3].
Taken in the same sequence, the figures for `Cc1ccc(-c2ccc3nnc(CCC(=O)N4CCN(C(=O)c5ccco5)CC4)n3n2)cc1C` were 19.25%, 2.04% and -14.25%.
